From publication doi:10.1101/2024.03.05.583629 come the findings set out here.

pT7_6His-AlfaTag-HOXD13, sequence (P35453 263-343): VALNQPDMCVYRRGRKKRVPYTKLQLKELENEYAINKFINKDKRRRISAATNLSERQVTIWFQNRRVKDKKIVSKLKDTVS

The experiment concerns the target pT7_6His-AlfaTag-HOXD13 (human, UniProt P35453 263-343). In words: PADIT-seq. The conditions noted are these: dsDNA, one strand shown.
With “CTCGAGGATATCAAGATCTGGCCTCGGCGTTTTAGCGGGAACCTCTAGCTAGCCGACTCACTATAGGGATAATCGCCCTGAGCAAAGACC”, the binding signal is -0.00405 ± 0.124 log2FC.

Take “CTCGAGGATATCAAGATCTGGCCTCGGCGTTGTAAAAGGAACCTCTAGCTAGCCGACTCACTATAGGGATAATCGCCCTGAGCAAAGACC”: the binding signal came to 2.39 ± 0.0772 log2FC.

The sequence “CTCGAGGATATCAAGATCTGGCCTCGGCGTACTAAAAGGAACCTCTAGCTAGCCGACTCACTATAGGGATAATCGCCCTGAGCAAAGACC” showed a binding signal of 0.47 ± 0.0814 log2FC.

For the sequence “CTCGAGGATATCAAGATCTGGCCTCGGCTGGATAAAAGGAACCTCTAGCTAGCCGACTCACTATAGGGATAATCGCCCTGAGCAAAGACC”, the binding signal is -0.165 ± 0.087 log2FC.

In turn, “CTCGAGGATATCAAGATCTGGCCTCGGCTCAATAAAAGGAACCTCTAGCTAGCCGACTCACTATAGGGATAATCGCCCTGAGCAAAGACC” gave a binding signal of 2.74 ± 0.0786 log2FC.

“CTCGAGGATATCAAGATCTGGCCTCGGCCCTATAAAAGGAACCTCTAGCTAGCCGACTCACTATAGGGATAATCGCCCTGAGCAAAGACC”: the binding signal is 2.89 ± 0.0925 log2FC.

The sequence “CTCGAGGATATCAAGATCTGGCCTCGGCTCTCTAAAAGGAACCTCTAGCTAGCCGACTCACTATAGGGATAATCGCCCTGAGCAAAGACC” registered a binding signal of 0.412 ± 0.105 log2FC.

For the sequence “CTCGAGGATATCAAGATCTGGCCTCGGCAAGGTAAAAGGAACCTCTAGCTAGCCGACTCACTATAGGGATAATCGCCCTGAGCAAAGACC”, the binding signal is -0.357 ± 0.0936 log2FC.

“CTCGAGGATATCAAGATCTGGCCTCGGCTTACCACGCGGAACCTCTAGCTAGCCGACTCACTATAGGGATAATCGCCCTGAGCAAAGACC” returned a binding signal of -1.03 ± 0.114 log2FC.

The sequence “CTCGAGGATATCAAGATCTGGCCTCGGCGCTGTAAAAGGAACCTCTAGCTAGCCGACTCACTATAGGGATAATCGCCCTGAGCAAAGACC” had a binding signal of 2.11 ± 0.0786 log2FC.

For the sequence “CTCGAGGATATCAAGATCTGGCCTCGGCGTTTTAGATGGAACCTCTAGCTAGCCGACTCACTATAGGGATAATCGCCCTGAGCAAAGACC”, the binding signal was 0.145 ± 0.106 log2FC.

As to “CTCGAGGATATCAAGATCTGGCCTCGGCCGCCCATAAGGAACCTCTAGCTAGCCGACTCACTATAGGGATAATCGCCCTGAGCAAAGACC”, the binding signal is -0.213 ± 0.101 log2FC.

Regarding “CTCGAGGATATCAAGATCTGGCCTCGGCGTTTTAAAGGGAACCTCTAGCTAGCCGACTCACTATAGGGATAATCGCCCTGAGCAAAGACC”, the binding signal was determined as 2.48 ± 0.082 log2FC.

Sequence “CTCGAGGATATCAAGATCTGGCCTCGGCTACTGGGCGGGAACCTCTAGCTAGCCGACTCACTATAGGGATAATCGCCCTGAGCAAAGACC” had a binding signal of -1.09 ± 0.112 log2FC.

As for “CTCGAGGATATCAAGATCTGGCCTCGGCGTTTTAAATGGAACCTCTAGCTAGCCGACTCACTATAGGGATAATCGCCCTGAGCAAAGACC”, the binding signal was determined as 1.63 ± 0.0846 log2FC.

For “CTCGAGGATATCAAGATCTGGCCTCGGCCGCAGTCGCGGAACCTCTAGCTAGCCGACTCACTATAGGGATAATCGCCCTGAGCAAAGACC”, the binding signal was -1.09 ± 0.145 log2FC.

“CTCGAGGATATCAAGATCTGGCCTCGGCAACGTAAAAGGAACCTCTAGCTAGCCGACTCACTATAGGGATAATCGCCCTGAGCAAAGACC”: the binding signal was determined as 0.751 ± 0.0928 log2FC.

Consider “CTCGAGGATATCAAGATCTGGCCTCGGCCGCCCAGAGGGAACCTCTAGCTAGCCGACTCACTATAGGGATAATCGCCCTGAGCAAAGACC”, for which the binding signal is -1.03 ± 0.139 log2FC.

With “CTCGAGGATATCAAGATCTGGCCTCGGCATTTTATTGGGAACCTCTAGCTAGCCGACTCACTATAGGGATAATCGCCCTGAGCAAAGACC”, the binding signal stood at 3.32 ± 0.0805 log2FC.

In the case of “CTCGAGGATATCAAGATCTGGCCTCGGCCTTTTAAAGGGAACCTCTAGCTAGCCGACTCACTATAGGGATAATCGCCCTGAGCAAAGACC”, the binding signal amounted to 2.37 ± 0.0692 log2FC.

The sequence “CTCGAGGATATCAAGATCTGGCCTCGGCCATATAAAAGGAACCTCTAGCTAGCCGACTCACTATAGGGATAATCGCCCTGAGCAAAGACC” gave a binding signal of 2.76 ± 0.0974 log2FC.

“CTCGAGGATATCAAGATCTGGCCTCGGCCGCCCAACAGGAACCTCTAGCTAGCCGACTCACTATAGGGATAATCGCCCTGAGCAAAGACC” came in with a binding signal of -0.724 ± 0.117 log2FC.

Turning to “CTCGAGGATATCAAGATCTGGCCTCGGCCCGCTAAAAGGAACCTCTAGCTAGCCGACTCACTATAGGGATAATCGCCCTGAGCAAAGACC”, the binding signal is -0.398 ± 0.11 log2FC.

“CTCGAGGATATCAAGATCTGGCCTCGGCTATTTAAAAGGAACCTCTAGCTAGCCGACTCACTATAGGGATAATCGCCCTGAGCAAAGACC”: the binding signal worked out at 2.42 ± 0.0909 log2FC.

The sequence “CTCGAGGATATCAAGATCTGGCCTCGGCTTCATAAAAGGAACCTCTAGCTAGCCGACTCACTATAGGGATAATCGCCCTGAGCAAAGACC” showed a binding signal of 2.49 ± 0.0838 log2FC.

In turn, “CTCGAGGATATCAAGATCTGGCCTCGGCTTTTTAATAGGAACCTCTAGCTAGCCGACTCACTATAGGGATAATCGCCCTGAGCAAAGACC” returned a binding signal of 2.75 ± 0.0795 log2FC.

Turning to “CTCGAGGATATCAAGATCTGGCCTCGGCCGCATCCGCGGAACCTCTAGCTAGCCGACTCACTATAGGGATAATCGCCCTGAGCAAAGACC”, the binding signal was -0.957 ± 0.122 log2FC.

Sequence “CTCGAGGATATCAAGATCTGGCCTCGGCACTCTAAAAGGAACCTCTAGCTAGCCGACTCACTATAGGGATAATCGCCCTGAGCAAAGACC” returned a binding signal of 0.139 ± 0.11 log2FC.

On to “CTCGAGGATATCAAGATCTGGCCTCGGCCTTTTATACGGAACCTCTAGCTAGCCGACTCACTATAGGGATAATCGCCCTGAGCAAAGACC”, for which the binding signal was 2.32 ± 0.0734 log2FC.

For “CTCGAGGATATCAAGATCTGGCCTCGGCATTTTAACGGGAACCTCTAGCTAGCCGACTCACTATAGGGATAATCGCCCTGAGCAAAGACC”, the binding signal is 1.87 ± 0.0803 log2FC.

As to “CTCGAGGATATCAAGATCTGGCCTCGGCTTTTTAGCTGGAACCTCTAGCTAGCCGACTCACTATAGGGATAATCGCCCTGAGCAAAGACC”, the binding signal was -0.298 ± 0.114 log2FC.

On to “CTCGAGGATATCAAGATCTGGCCTCGGCGTGATAAAAGGAACCTCTAGCTAGCCGACTCACTATAGGGATAATCGCCCTGAGCAAAGACC”, for which the binding signal worked out at 1.99 ± 0.0801 log2FC.

“CTCGAGGATATCAAGATCTGGCCTCGGCGCCATAAAAGGAACCTCTAGCTAGCCGACTCACTATAGGGATAATCGCCCTGAGCAAAGACC” returned a binding signal of 2.57 ± 0.0659 log2FC.

“CTCGAGGATATCAAGATCTGGCCTCGGCGTTTTAATAGGAACCTCTAGCTAGCCGACTCACTATAGGGATAATCGCCCTGAGCAAAGACC” returned a binding signal of 2.63 ± 0.0918 log2FC.

Take “CTCGAGGATATCAAGATCTGGCCTCGGCGTTTTAGTTGGAACCTCTAGCTAGCCGACTCACTATAGGGATAATCGCCCTGAGCAAAGACC”: the binding signal stood at 0.145 ± 0.11 log2FC.

Take “CTCGAGGATATCAAGATCTGGCCTCGGCTTTTTATGGGGAACCTCTAGCTAGCCGACTCACTATAGGGATAATCGCCCTGAGCAAAGACC”: the binding signal is 3.53 ± 0.0874 log2FC.

“CTCGAGGATATCAAGATCTGGCCTCGGCAAGTTAAAAGGAACCTCTAGCTAGCCGACTCACTATAGGGATAATCGCCCTGAGCAAAGACC” yielded a binding signal of 1.07 ± 0.0825 log2FC.

In turn, “CTCGAGGATATCAAGATCTGGCCTCGGCATGCTAAAAGGAACCTCTAGCTAGCCGACTCACTATAGGGATAATCGCCCTGAGCAAAGACC” displayed a binding signal of 0.0523 ± 0.0889 log2FC.

Regarding “CTCGAGGATATCAAGATCTGGCCTCGGCCTTTTACTAGGAACCTCTAGCTAGCCGACTCACTATAGGGATAATCGCCCTGAGCAAAGACC”, the binding signal is 3.01 ± 0.0725 log2FC.
